Here are results for 6 compounds from PubChem BioAssay (Tox21).

Several values for one entry are separate records, joined by “and”; a condition that tells them apart may be missing. Identical values can stand only once. Records with an inconclusive call do not appear. Some compounds were tested as several samples or in several runs, with calls that do not always agree. Activity calls are given as the source filed them. Unless noted, calls come from the whole dose curve; as a rule, active = well fitted curve in the direction sought with a large enough effect in the repeat runs; inconclusive = weak or mixed curves; inactive = no such curve, though single readings can be large; an effect the other way counts as inactive or inconclusive.

Test [1] deals with Luciferin 4-monooxygenase (Photinus pyralis) (UniProt P08659). Nature of the test: qHTS assay to identify small molecule inhibitors of firefly luciferase (AID 1224835). Note: nearly all actives have a fitted effect of over 25% in size. Summed up:
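Inhibition of purified Photinus luciferase is measured by luminescence. Substrate levels (D-luciferin, ATP) sit at their KM values. Each compound is tested in a concentration series.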
(In general: Quantitative high-throughput screening tests each substance at several concentrations.)

Test [2] in a line: qHTS assay to identify small molecule agonists of the constitutive androstane receptor (CAR) signaling pathway - cell viability counter screen (AID 1224836). Note: nearly all actives have a fitted effect of over 45% in size. Summed up:
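Viability read-out: CellTiter-Fluor fluorescence after 23 h compound exposure at 37 C/5% CO2 in double-stable HepG2-CYP2B6-hCAR cells, with PK11195 present at 0.75 uM final; compounds tested in 15-point titration.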

A short description of test [3]: qHTS assay to identify small molecule antagonists of the constitutive androstane receptor (CAR) signaling pathway - cell viability counter screen (AID 1224837). Note: nearly all actives have a fitted effect of over 45% in size. In short, it runs like this:
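Using CellTiter-Fluor, viability is scored in HepG2 cells stably carrying hCAR and a 2.2kb CYP2B6 reporter after 23 hr compound exposure across 15 concentrations, with CITCO present at 50 nM.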

The target of test [4] is Nuclear receptor subfamily 1 group I member 3 (Homo sapiens) (UniProt Q14994). The test can be described thus: qHTS assay to identify small molecule antagonists of the constitutive androstane receptor (CAR) signaling pathway (AID 1224838).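 Note: HepG2 cells stably expressing hCAR with CYP2B6 luciferase reporter stimulated by CITCO; nearly all actives have a fitted effect of over 40% in size.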 In short, it runs like this: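 Reporter luminescence was quantified after 24 h exposure of hCAR/CYP2B6-2.2kb double-stable HepG2 cells to compounds at 15 concentrations in the presence of 50 nM CITCO final.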

Test [5] shares this target. Nature of the test: qHTS assay to identify small molecule agonists of the constitutive androstane receptor (CAR) signaling pathway (AID 1224839).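 Note: HepG2 cells stably carrying human CAR and a CYP2B6 luciferase reporter; nearly all actives have a fitted effect of over 15% in size.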 Summed up: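 Luminescence read-out (ONE-Glo, 30 min, room temperature) from double-stable HepG2-CYP2B6-hCAR cells exposed 24 h to 15-point compound series in presence of 0.75 uM PK11195 final.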
Test [6] in a line: qHTS assay to identify small molecule antagonists of the estrogen related receptor signaling pathway with the pleiotropic PPARgamma coactivator (PGC) from Tox21 10K library - cell viability counter screen (AID 1224840; active = well fitted cell-killing curve with a large enough effect in the repeat runs, not every such curve was filed as active; note: nearly all actives have a fitted effect of over 40% in size). Summed up:
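Here the PGC/ERR cells serve as a cytotoxicity control: they are exposed to compounds for 17.5 hours at 37 C, and live-cell signal is quantified using CellTiter-Fluor fluorescence.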

The nature of test [7]: qHTS assay to identify small molecule antagonists of the estrogen related receptor signaling pathway with the pleiotropic PPARgamma coactivator (PGC) from Tox21 10K library (AID 1224841; call rule not given here; note: actives are mostly falling curves and most rising ones were filed inactive; nearly all actives have a fitted effect of over 50% in size). In short, it runs like this:
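Each well held 2,000 PGC/ERR cells, pre-incubated six hours (37 C, 5% CO2). Test substances in DMSO were added by pin tool and left for 18 h at 37 C before luciferase detection by One-Glo.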

A short description of test [8]: qHTS assay to identify small molecule agonists of the estrogen related receptor signaling pathway with the pleiotropic PPARgamma coactivator (PGC) from Tox21 10K library (AID 1224842). Note: nearly all actives have a fitted effect of over 15% in size. Summed up:
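Luminescence from One-Glo (30 min, room temperature) measured after PGC/ERR cells had 18 h at 37 C with pinned compound (23 nL in DMSO). Cells had been seeded at 2,000 per well and pre-incubated 6 h.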

Test [9] has as its target Thyrotropin receptor (Homo sapiens) (UniProt P16473). The test can be described thus: qHTS assay to identify small molecule agonists of the thyroid stimulating hormone receptor (TSHR) signaling pathway (AID 1224843; calls by dose curve; note: nearly all actives have a fitted effect of over 45% in size). In short, it runs like this:
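HEK293 cells stably bearing the thyrotropin receptor were plated at 800 cells/well and challenged with compound (30 min, RT). Accumulated cAMP was quantified via cAMP-d2 competing for cryptate-tagged antibody.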

Test [10] is described as follows: qHTS assay to identify small molecule agonists of the hypoxia (HIF-1) signaling pathway - cell viability counter screen (AID 1224844; calls by dose curve; note: nearly all actives have a fitted effect of over 50% in size; note: potency is the fitted concentration of half-maximal effect). Summed up:
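Multiplexed with the HRE beta-lactamase assay, this viability read used CellTiter-Glo luminescence (30 min, RT) on HRE-bla ME-180 cells treated 17 hrs with compounds in 0.5% dialyzed FBS medium.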

Test [11] in a line: qHTS assay to identify small molecule agonists of H2AX (AID 1224845; active = well fitted activation curve with a large enough effect in the signal ratio in the repeat runs, not every such curve was filed as active; the % refers to the signal ratio). In short, it runs like this: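 Phospho-H2AX Ser139 measured by HTRF (ex 320 nm; em 665 and 620 nm) after 24 hr antibody incubation. Compounds, 15 concentrations, 0.76% DMSO, were applied to CHO-K1 cells for 3hr at 37C before lysis.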
Test [12] can be described thus: qHTS assay to identify small molecule agonists of the hypoxia (HIF-1) signaling pathway (AID 1224846; active = well fitted activation curve with a large enough effect in the signal ratio in the repeat runs, not every such curve was filed as active; the % refers to the signal ratio). In short, it runs like this: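 Hypoxia-pathway activation was scored as increased beta-lactamase from an HRE-controlled reporter in ME-180 cells; plated at 2,000 cells per well with 0.5% dialyzed FBS, they were exposed 17 hrs to compounds and then given CCF4-AM.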

Test [13] in a line: qHTS assay to identify small molecule agonists of H2AX - cell viability counter screen (AID 1224847; calls by dose curve;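 note: wild-type CHO-K1 cells; top concentration of the series differs between compounds; nearly all actives have a fitted effect of over 30% in size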). Summed up:
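CHO-K1 wt, 1000 cells/well, o/n 37C; cpds 15 conc, 3 h 37C, 0.76% DMSO; CellTiter-Glo, 30 min RT, luminescence.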

A short description of test [14]: qHTS assay to identify small molecule antagonists of the estrogen related receptor (ERR) signaling pathway from Tox21 library (AID 1224848). Note: nearly all actives have a fitted effect of over 50% in size. Summed up: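 Reading was by luminescence 30 min after ONE-Glo addition. Before that, ERR cells at 2,000 per well had rested 6 h at 37 C/5% CO2 and then received pin-tooled compounds in DMSO for 18 h at 37 C.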
Test [15] in a line: qHTS assay to identify small molecule agonists of the estrogen related receptor (ERR) signaling pathway from Tox21 library (AID 1224849; calls by dose curve; note: nearly all actives have a fitted effect of over 15% in size). The note with it: ERR reporter cell line, ONE-Glo luciferase, 18 h. In short, it runs like this: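 Six hours post-seeding at 37 C/5% CO2, ERR cells receive DMSO-solubilised compounds; after 18 h at 37 C, ONE-Glo reagent is applied and luminescence recorded.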

Test [16] in a line: qHTS RealTime-Glo MT Cell Viability Assay in HepG2 cells - 24 hour (AID 1224867). Note: nearly all actives have a fitted effect of over 50% in size. Summed up: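 Real-time, nonlytic viability: 600 HepG2 cells/well mixed with NanoLuc enzyme plus prosubstrate; 5 h settle, compound (DMSO) added by pintool; luminescence monitored over 40 h at 37 C.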
Test [17] in a line: qHTS RealTime-Glo MT Cell Viability Assay in HEK293 cells - 32 hour (AID 1224868). Note: nearly all actives have a fitted effect of over 50% in size. Note: potency is the fitted concentration of half-maximal effect. In short, it runs like this:
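Cells + reagent dispensed (600 cells/well, HEK293) → 5 h at 37 C/5% CO2 → 23 nL compound in DMSO pinned → 40 h at 37 C → luminescence read at 0, 8, 16, 24, 32, 40 h.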

The nature of test [18]: A CellTox Green Cytotoxicity Assay to monitor cytotoxicity in HEK293 cells - 0 hour (AID 1224869). Note: nearly all actives have a fitted effect of over 50% in size. In short, it runs like this: (§1)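 Seeding of HEK293 cells together with cytotoxicity dye preceded a 5 h incubation at 37 C/5% CO2. Test compounds in DMSO were then added and fluorescence monitored across 40 h.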
Test [19] can be described thus: A CellTox Green Cytotoxicity Assay to monitor cytotoxicity in HEK293 cells - 40 hour (AID 1224871). Note: nearly all actives have a fitted effect of over 45% in size. Summed up: as §1
Test [20] can be described thus: qHTS RealTime-Glo MT Cell Viability Assay in HepG2 cells - 40 hour (AID 1224870). Note: nearly all actives have a fitted effect of over 50% in size. In short, it runs like this:
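Real-time viability: cells seeded at 600 per well together with NanoLuc and cell-permeant prosubstrate, compounds added after 5 h incubation. Luminescence tracked at 0, 8, 16, 24, 32 and 40 h of exposure.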
% is set by controls: 0 for no effect and ±100 for the full control effect.

Sequence of Nuclear receptor subfamily 1 group I member 3 (Homo sapiens) (Q14994 whole entry, looked up): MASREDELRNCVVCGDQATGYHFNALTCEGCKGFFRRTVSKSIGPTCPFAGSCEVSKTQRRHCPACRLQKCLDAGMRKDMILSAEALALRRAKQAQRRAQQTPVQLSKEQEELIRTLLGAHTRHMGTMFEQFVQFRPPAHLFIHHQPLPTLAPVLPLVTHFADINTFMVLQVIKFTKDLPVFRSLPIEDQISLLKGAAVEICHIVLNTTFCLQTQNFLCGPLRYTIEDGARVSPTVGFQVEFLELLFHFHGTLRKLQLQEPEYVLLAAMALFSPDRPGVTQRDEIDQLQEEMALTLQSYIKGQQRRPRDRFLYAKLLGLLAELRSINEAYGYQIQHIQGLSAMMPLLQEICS
Sequence of Thyrotropin receptor (Homo sapiens) (P16473 whole entry, looked up): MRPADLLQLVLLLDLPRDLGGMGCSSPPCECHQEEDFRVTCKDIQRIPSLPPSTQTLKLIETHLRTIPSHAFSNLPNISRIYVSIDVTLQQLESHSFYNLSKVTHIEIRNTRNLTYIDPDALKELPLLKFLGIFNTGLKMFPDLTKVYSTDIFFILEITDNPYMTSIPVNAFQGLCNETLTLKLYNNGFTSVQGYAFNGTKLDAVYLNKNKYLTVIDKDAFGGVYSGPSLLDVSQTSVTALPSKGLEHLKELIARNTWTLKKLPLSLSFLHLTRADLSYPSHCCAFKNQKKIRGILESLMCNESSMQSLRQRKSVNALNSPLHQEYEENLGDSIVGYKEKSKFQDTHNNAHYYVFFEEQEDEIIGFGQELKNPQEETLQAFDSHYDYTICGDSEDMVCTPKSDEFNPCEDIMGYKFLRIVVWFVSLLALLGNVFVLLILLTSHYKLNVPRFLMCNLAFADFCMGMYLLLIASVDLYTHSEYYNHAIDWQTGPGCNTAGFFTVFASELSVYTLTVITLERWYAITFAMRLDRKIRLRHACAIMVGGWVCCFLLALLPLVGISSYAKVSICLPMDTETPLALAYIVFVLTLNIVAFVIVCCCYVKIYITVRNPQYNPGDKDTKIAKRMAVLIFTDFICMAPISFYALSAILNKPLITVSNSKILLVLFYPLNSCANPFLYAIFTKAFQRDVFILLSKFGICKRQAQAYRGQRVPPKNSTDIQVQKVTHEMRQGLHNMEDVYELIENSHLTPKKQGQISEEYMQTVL
Sequence of Luciferin 4-monooxygenase (Photinus pyralis) (P08659 whole entry, looked up): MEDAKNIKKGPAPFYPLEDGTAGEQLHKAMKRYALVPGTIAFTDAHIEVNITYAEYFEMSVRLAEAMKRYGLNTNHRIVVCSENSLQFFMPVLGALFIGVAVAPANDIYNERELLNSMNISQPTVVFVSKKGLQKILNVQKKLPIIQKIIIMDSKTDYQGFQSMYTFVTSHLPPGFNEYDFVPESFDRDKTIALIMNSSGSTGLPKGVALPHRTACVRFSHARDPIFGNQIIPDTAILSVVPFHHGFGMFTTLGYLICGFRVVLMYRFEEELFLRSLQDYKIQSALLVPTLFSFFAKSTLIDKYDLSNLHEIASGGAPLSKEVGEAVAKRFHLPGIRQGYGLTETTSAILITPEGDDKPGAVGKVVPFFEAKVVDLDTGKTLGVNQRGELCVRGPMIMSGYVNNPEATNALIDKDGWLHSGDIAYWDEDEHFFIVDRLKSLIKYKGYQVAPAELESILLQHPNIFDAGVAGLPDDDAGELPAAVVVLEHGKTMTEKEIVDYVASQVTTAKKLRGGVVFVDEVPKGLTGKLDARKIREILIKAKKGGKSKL

Take `C=C(C)C(=O)OCCOC(=O)C(=C)C`: the Potency result in test [1], in [2], in test [3], in [4], in [5] and in test [6] was “inactive” throughout. Besides, the Potency entry in test [7], in test [8], in [9], in [10], in test [12] and in test [13] was “inactive” throughout. The Potency result in test [14], in test [16], in [17], in test [18] and in test [19] was “inactive” throughout. For the same compound, the compound was called inactive in test [11]. Besides, in test [15] (at 92.4 µM (top of the series)), the activity change, positive = activation was -0.0914% (inactive) and 4.51% (inactive).
As for `CCC(C)CO` (centres undefined), the Potency entry in test [1], in [2], in test [3], in test [4], in [5] and in test [6] was “inactive” in each case. Further, the Potency result in test [7], in test [8], in test [9], in test [10], in test [12] and in test [13] was “inactive” in each case. The Potency result in [14], in test [16], in test [18], in test [20] and in test [19] was “inactive” each time. The activity change, positive = activation in [15] (at 92.4 µM (top of the series)) is 1.13% (inactive) and -5.81% (inactive). Also, the Potency result in [17] is “inactive and 24.5 µM (active)”.
Turning to `CC(CCC(=O)O)(c1ccc(O)cc1)c1ccc(O)cc1`, the Potency entry in test [1], in test [2], in test [3], in [4], in [5] and in [6] was “inactive” in each case. Also, the Potency entry in test [7], in test [8], in [9], in [10], in test [14] and in [16] was “inactive” in each case. Besides, the Potency entry in [17] and in test [18] was “inactive” in each case. In addition, in test [15] (at 92.4 µM (top of the series)), the activity change, positive = activation is 1.54% (inactive) and 1.03% (inactive).
Regarding `COc1ccc(OC)c(C(O)CNC(=O)CN)c1` (centres undefined), the Potency result in test [1], in test [2], in [3], in test [4], in test [5] and in test [6] was “inactive” in each case. Also, the Potency entry in [7], in test [8], in test [9], in test [10], in test [14] and in test [16] was “inactive” throughout. In addition, the Potency entry in test [17], in test [18], in [20] and in test [19] was “inactive” in each case. The result in test [11] was inactive. In addition, the activity change, positive = activation was -0.419% (inactive) in [15] (at 42.5 µM (top of the series)) and -28% (inactive) in test [15] (at 92.4 µM (top of the series)).
On to `O=CCCCC=O`, for which the Potency entry in test [1], in test [2], in test [3], in test [4], in test [5] and in test [6] was “inactive” in each case. Also, the Potency result in test [7], in test [8], in [12], in [13], in [14] and in test [16] was “inactive” throughout. For the same compound, the Potency result in test [20] and in [19] was “inactive” in each case. The Potency was 21.1 µM (active) and 19.5 µM (active) in test [10]; 42.1 µM (active) and inactive in [17]. Further, the activity change, positive = activation in test [15] (at 92.4 µM (top of the series)) is -0.881% (inactive) and -3.51% (inactive).
Consider `Cc1ccc(C)c(O)c1C`, for which the Potency result in test [1], in [2], in test [3], in test [4], in test [5] and in test [6] was “inactive” throughout. Also, the Potency entry in test [9], in test [10], in [12], in [13], in test [16] and in [17] was “inactive” throughout. The Potency entry in [18] and in test [20] was “inactive” in each case. Further, the compound was classed as inactive in test [11].
